Screen size: about 290,000 compounds; about 27,000 (9.3%) were called active. This is one part of a sample in which actives are shown more often than they occur. Cut-off read from the data, not from the text of the source: active = inhibition mostly above about 28% (no sharp cut-off); inactive = mostly below about 43%.

What is called inhibition is the relative decrease from the control value, in per cent.

This experiment can be described thus: A qHTS for Small Molecule Inhibitors of Shiga Toxin. Note: 0% is about no effect. To be noted: Vero cells, Shiga toxin protein synthesis inhibition reporter; at 38.7 µM, active compounds read high. A general note: Quantitative high-throughput screening tests each substance at several concentrations.
In the case of `COc1ccc(CCNC(=O)C(=O)NCc2ccccc2C)cc1OC`, the inhibition was -10.9% (inactive). On to `COc1ccc(Cl)cc1C(=O)Nc1ccc(N(C)C(C)=O)cc1`, for which the inhibition was 22.6% (inactive). Take `O=C(NCc1ccccn1)[C@]1(C(F)(F)F)C[C@H](CCc2ccccc2)CCCO1`: the inhibition was -3.98% (inactive).

Regarding `CN(CCNC(=O)c1cc2c(-c3ccccc3F)nn(C)c2s1)C1CCCCC1`, the inhibition is -4.2% (inactive). The figure for `NNc1nc2c(Cl)cccc2s1` is 69.4% (active). The figure for `O=C(CN1C(=O)/C(=C\c2ccccc2F)SC1=S)Nc1nc2ccccc2s1` is 51.7% (active); for `O=C(Nc1ccc(NC(=O)c2cccs2)cc1)c1ccc2ccccc2c1` it is 24.5% (inactive); for `COc1cc(OC)cc(C(=O)NCCCn2ccnc2)c1` it is 13.8% (inactive). The figure for `O=[N+]([O-])c1cc(Br)c(O)c(/C=N/Nc2nc3ccccc3s2)c1` is 30.3% (inactive); for `CCNC(=S)N(CCN(CC)CC)Cc1cc2cc3c(cc2[nH]c1=O)OCCO3` it is 37.5% (inactive). On to `Oc1ccc(Cl)cc1C1C=C(c2ccc3c(c2)OCO3)NC(c2c(F)cccc2Cl)N1` (stereo not given), for which the inhibition was 68.7% (active). The figure for `COC(=O)c1c(NC(=O)COc2ccc(Cl)cc2Cl)sc2c1CC(C)(C)NC2(C)C` is -5.3% (inactive).

With `Cc1ccc(-c2nnc(Nc3ccc(C(=O)N(C)C)cc3)c3ccccc23)cc1S(N)(=O)=O`, the inhibition was 1.45% (inactive). The figure for `Cc1ccc(S(=O)(=O)c2nnn3c2nc(N2CCN(c4ccccn4)CC2)c2ccccc23)cc1` is -12% (inactive). Consider `COc1ccc(NC(=O)C/C(C)=N/NC(=O)c2cnccn2)cc1Cl`, for which the inhibition is 45.4% (active). The figure for `O=C(CN1CCN(c2ccccn2)CC1)Nc1ccc(Br)cc1` is -9.75% (inactive); for `O=c1[nH]c2ccc(S(=O)(=O)N3CCCC3)cc2[nH]1` it is -12.3% (inactive); for `Cn1c2ccc(F)cc2c2nnc(NN)nc21` it is -15% (inactive). The figure for `Cc1ccc(NC(=O)c2ccccn2)cc1S(=O)(=O)N1CCOCC1` is 28% (inactive). The figure for `O=C(NCc1ccco1)c1sc2cccc(F)c2c1Cl` is 80.8% (active). `COc1cccc(CNC(=O)c2nnn(CC(=O)Nc3cc(C)ccc3C)c2N)c1`: the inhibition is -3.78% (inactive). The figure for `COC(=O)c1ccc(/C=N/N2C(C)CCCC2C)cc1` (stereo not given) is 66.3% (active); for `Cc1ccccc1C(=O)NC(=S)NC1CC1` it is 24.6% (inactive).

On to `CC(Oc1cc2oc(=O)c3c(c2cc1Cl)CCCC3)C(=O)NCc1ccncc1` (stereo not given), for which the inhibition is -3.65% (inactive). The figure for `COc1ccc(C(=O)NC(=S)N2CCCCC2c2cccnc2)cc1OC` (stereo not given) is -4.75% (inactive). The figure for `Brc1ccccc1C1N=C(c2ccccc2)NO1` (stereo not given) is 85.7% (active).

For `COc1ccc2c(c1)C=CC1(O2)N(CCO)c2ccccc2C1(C)C` (stereo not given), the inhibition is 40.8% (active). As to `O=C(/C=C/c1ccccc1[N+](=O)[O-])NCC1CCCO1` (stereo not given), the inhibition was 28% (inactive). On to `C=CCN(C(=O)Cn1ncc2c1-c1cc(C)ccc1OC2)c1ccccc1`, for which the inhibition is -10.9% (inactive). The figure for `CC(=O)c1sc(N/N=C/c2ccc(C(C)C)cc2)nc1C` is 69.3% (active); for `COc1cc2c(cc1OC)C(C(=O)NCc1ccco1)C1c3ccccc3CCN1C2=O` (stereo not given) it is -23.5% (inactive). For `Cc1nnc(NC(=O)Nc2ccc(Cl)c(Cl)c2)s1`, the inhibition was -3.3% (inactive).

For the compound `C=CCNc1nc(C)nc(OC)n1`, the inhibition is -12.3% (inactive). The figure for `Cc1ccc(/C=C2\CCn3c2nc2cc(C(=O)O)ccc2c3=O)c(C)c1` is -4.26% (inactive); for `Cc1ccc(N2C(=O)C3CC3C2=O)cc1` (stereo not given) it is 25.6% (inactive); for `O=C(Nc1ccnc(-c2ccncc2)n1)c1cccs1` it is -8.52% (inactive). With `CN(C(=O)CCN1C(=O)/C(=C/c2ccccc2F)SC1=S)C1CCS(=O)(=O)C1` (stereo not given), the inhibition was -3.82% (inactive). The figure for `O=C(CSc1nnc(Nc2ccccc2)s1)Nc1cccnc1Cl` is -14.8% (inactive); for `Cc1cccc(NS(=O)(=O)c2cc(Cl)ccc2Cl)n1` it is 2.75% (inactive). The figure for `Cc1ccc(C(C(=O)NCC2CCCO2)N(C(=O)c2snc(C(N)=O)c2N)c2ccc(C(C)C)cc2)o1` (stereo not given) is 3.97% (inactive); for `O=C(COc1ccc(Cl)cc1)Nc1ccc2c(c1)OCO2` it is 71.8% (active). `CCCCOP(=O)(c1ccc(N(C)C)cc1)C(O)c1cc(OC)ccc1OC` (stereo not given): the inhibition was -2.17% (inactive). The figure for `N#Cc1c(-c2ccccc2)nc(SCc2ccc([N+](=O)[O-])cc2)[nH]c1=O` is -3.91% (inactive); for `FC(F)(F)c1cccc(NC(=S)Nc2cccc(Cl)c2)c1` it is 1.44% (inactive).

Turning to `Cc1cc(NC(=O)CN2CCCCC2C)nc2c1c(=O)oc1ccccc12` (stereo not given), the inhibition is -0.755% (inactive).

For the compound `COc1ccc(CN2CCC(=O)c3ccccc3S2(=O)=O)cc1`, the inhibition was -3.72% (inactive). The figure for `COc1ccc(NC(=O)CNC(=O)Cn2ccc3ccccc3c2=O)c(OC)c1` is -5.3% (inactive). Take `COc1cc(OC)cc(-c2nnc(N(C)C(=O)c3ccncc3)s2)c1`: the inhibition was -6.02% (inactive). The figure for `Cc1cc(C)c2oc(C(=O)Nc3ccc(S(=O)(=O)Nc4nccc(C)n4)cc3)cc(=O)c2c1` is 2.27% (inactive); for `S=C(NCc1ccc2c(c1)OCO2)NCc1ccco1` it is 53.2% (inactive); for `COC(=O)c1ccc(NC(=O)CSc2nnc(C3CC3)n2C)cc1` it is 17.5% (inactive). The figure for `CCN(CC)c1ccc2c(Nc3ccccc3)c(C=O)c(=O)oc2c1` is 29.5% (inactive); for `Cc1cccc(-c2noc(-c3ccc(F)cc3)n2)c1` it is 152% (active); for `O=C(NC(=S)Nc1cccc(-c2ccc(CO)o2)c1)c1cccs1` it is 127% (active).

As to `Cc1ccc(CSc2nnc(-c3cnccn3)n2C)cc1`, the inhibition is 36.7% (inactive). The figure for `Clc1ccc(-c2cc(-c3ccccn3)on2)c(Cl)c1` is 48.1% (inactive). As to `O=C1CSC(=S)N1/N=C/c1ccc(O)c([N+](=O)[O-])c1`, the inhibition is 34.5% (inactive). The figure for `O=C(NCc1ccccn1)c1ccc2nc(-c3ccco3)c(-c3ccco3)nc2c1` is 5.29% (inactive). The figure for `Cc1cccc(NC(=S)Nc2ccc(Cl)c(Cl)c2)c1` is 17% (inactive); for `CCOC(=O)c1cc(Sc2ccccc2N)cc(C(=O)OCC)n1` it is -2.59% (inactive).

Source of the values: PubChem BioAssay AID2315 (National Center for Advancing Translational Sciences (NCATS), 2010).
